Data on 24 molecules can be found in the supplement of paper PMC10037445.

Each structure is given as a SMILES string. In all, about 2,900 compounds were measured (“NF-kB SEAP reporter activity, fold change vs agonist alone”: median about 0.99, highest 2% from about 2.6 on). What follows is part of a selection rich in the highest values, with near analogues and random picks from the rest.

The subject of test [1] is RAW-Dual. The test can be described thus: NF-kB SEAP reporter activity, fold change vs agonist alone; higher = enhanced NF-kB activity. The method, boiled down: (§1)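 Library stock was pin-tooled at 50 nL into 384-well plates of RAW-Dual macrophages (50,000 cells/well, DMEM), followed 1 h later by a PRR agonist, and the cells were kept at 37 °C, 5% CO2. Supernatant collected after 20 hours was read for IRF by QuantiLuc luminescence and for NF-κB by QuantiBlue absorbance at 620 nm. Reporter activity is fold change over agonist-alone wells, and a well counted as cytotoxic when its IncuCyte confluency was below 70% of agonist controls in both mask sets.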

Test [2] concerns RAW-Dual. In words: NF-kB SEAP reporter activity, fold change vs agonist alone; cytotoxicity flag (confluency mask): not cytotoxic; higher = enhanced NF-kB activity. In a few lines: as §1
Test [3] concerns RAW-Dual. In words: NF-kB SEAP reporter activity, fold change vs agonist alone; cytotoxicity flag (confluency mask): cytotoxic (confluency <70% of control); higher = enhanced NF-kB activity. In a few lines: as §1
Where [4] appears, read: library stock concentration (final ~1000-fold dilution): 10 mM, cytotoxicity flag (confluency mask): not cytotoxic, agonist: Imiquimod (TLR7) […].
Where [5] appears, read: library stock concentration (final ~1000-fold dilution): 10 mM, cytotoxicity flag (confluency mask): not cytotoxic, agonist: MPLA (TLR4) […].
The mark [6] stands for this setting: agonist: ODN 1826 (TLR9) 0.5 ug/mL.
The mark [7] stands for this setting: agonist: Pam2CSK4 (TLR2/6) 0.1 ug/mL.
The mark [8] stands for this setting: agonist: Pam3CSK4 (TLR2/1) 0.1 ug/mL.
The mark [9] stands for this setting: library stock concentration (final ~1000-fold dilution): 10 mM, cytotoxicity flag (confluency mask): cytotoxic (confluency <70% of control), agonist: Imiquimod (TLR7) […].
Where [10] appears, read: library stock concentration (final ~1000-fold dilution): 10 mM, cytotoxicity flag (confluency mask): cytotoxic (confluency <70% of control), agonist: MPLA (TLR4) […].

Turning to `OCC1OC(c2ccc(F)c(Cc3cc4ccccc4s3)c2)C(O)C(O)C1O` (configuration not stated), the “NF-kB SEAP reporter activity” value stood at 1.06 in the test on RAW-Dual [1] (setting [4]) and 1.04 in the test with RAW-Dual [1] (setting [5]).
With `OCC1OC(c2ccc(F)c(Cc3cc4ccccc4s3)c2)C(O)C(O)C1O` (configuration not stated) (library stock concentration (final ~1000-fold dilution): 10 mM), the “NF-kB SEAP reporter activity” value is 1.07 with RAW-Dual [2] (agonist: LPS (TLR4) 0.1 ug/mL), 0.948 with RAW-Dual [2] (setting [6]), 1.15 in the test on RAW-Dual [2] (setting [7]) and 1.17 in the test on RAW-Dual [2] (setting [8]).
Turning to `Nc1ccn(C2CSC(CO)O2)c(=O)n1` (configuration not stated), the “NF-kB SEAP reporter activity” value in the test with RAW-Dual [1] (setting [4]) was 0.893; in the test with RAW-Dual [1] (setting [5]) it was 1.04.
On to `Nc1ccn(C2CSC(CO)O2)c(=O)n1` (configuration not stated) (library stock concentration (final ~1000-fold dilution): 10 mM), for which the “NF-kB SEAP reporter activity” value with RAW-Dual [2] (agonist: LPS (TLR4) 0.1 ug/mL) worked out at 0.862; in the test with RAW-Dual [2] (setting [6]) it was 1.03; in the test on RAW-Dual [2] (setting [7]) it was 0.999; in the test on RAW-Dual [2] (setting [8]), 1.11.
On the same counts, the results for `COC1CCC(N2C(=O)CNc3ncc(-c4ccc(C(C)(C)O)nc4)nc32)CC1` (configuration not stated) (library stock concentration (final ~1000-fold dilution): 10 mM) are 0.463, 0.349, 0.719 and 0.458.
As for `COC1CCC(N2C(=O)CNc3ncc(-c4ccc(C(C)(C)O)nc4)nc32)CC1` (configuration not stated), the “NF-kB SEAP reporter activity” value with RAW-Dual [1] (setting [4]) turned out to be 0.711; in the test on RAW-Dual [1] (setting [5]), 0.53.
`CC(NC(=O)C(=O)Nc1ccccc1C(C)(C)C)C(=O)NC(CC(=O)O)C(=O)COc1c(F)c(F)cc(F)c1F` (configuration not stated): the “NF-kB SEAP reporter activity” value was 1.15 in the test with RAW-Dual [1] (setting [4]) and 0.848 with RAW-Dual [1] (setting [5]).
For the molecule `CC(NC(=O)C(=O)Nc1ccccc1C(C)(C)C)C(=O)NC(CC(=O)O)C(=O)COc1c(F)c(F)cc(F)c1F` (configuration not stated) (library stock concentration (final ~1000-fold dilution): 10 mM), the “NF-kB SEAP reporter activity” value was 0.607 in the test on RAW-Dual [2] (agonist: LPS (TLR4) 0.1 ug/mL), 1.25 in the test with RAW-Dual [2] (setting [6]), 0.912 with RAW-Dual [2] (setting [7]) and 1.17 in the test with RAW-Dual [2] (setting [8]).
Turning to `CCOC(=O)Nc1cc(-c2ccc(C)c(NS(C)(=O)=O)c2)nn2c(C)nnc12` (library stock concentration (final ~1000-fold dilution): 10 mM), the “NF-kB SEAP reporter activity” value with RAW-Dual [2] (agonist: LPS (TLR4) 0.1 ug/mL) is 3.81; with RAW-Dual [2] (setting [6]), 1.93; in the test on RAW-Dual [2] (setting [7]), 0.828; in the test with RAW-Dual [2] (setting [8]) it was 1.44.
As to `CCOC(=O)Nc1cc(-c2ccc(C)c(NS(C)(=O)=O)c2)nn2c(C)nnc12`, the “NF-kB SEAP reporter activity” value was found to be 1.43 with RAW-Dual [1] (setting [4]) and 2.52 with RAW-Dual [1] (setting [5]).
Take `CCOC(=O)C1=CC(OC(CC)CC)C(NC(C)=O)C(N)C1` (configuration not stated) (library stock concentration (final ~1000-fold dilution): 2 mM): the “NF-kB SEAP reporter activity” value in the test with RAW-Dual [2] (agonist: LPS (TLR4) 0.1 ug/mL) came out at 1.17; in the test on RAW-Dual [2] (setting [6]) it was 1.08; with RAW-Dual [2] (setting [7]), 1.16; with RAW-Dual [2] (setting [8]), 1.11.
In the case of `CCOC(=O)C1=CC(OC(CC)CC)C(NC(C)=O)C(N)C1` (configuration not stated), the “NF-kB SEAP reporter activity” value turned out to be 0.848 in the test with RAW-Dual [1] (library stock concentration (final ~1000-fold dilution): 2 mM, cytotoxicity flag (confluency mask): not cytotoxic, agonist: Imiquimod (TLR7) […]) and 1.03 in the test on RAW-Dual [1] (library stock concentration (final ~1000-fold dilution): 2 mM, cytotoxicity flag (confluency mask): not cytotoxic, agonist: MPLA (TLR4) […]).
`N#Cc1cnc(Nc2cc(NCC3CNCCO3)c(C(F)(F)F)cn2)cn1` (configuration not stated): the “NF-kB SEAP reporter activity” value with RAW-Dual [1] (setting [4]) turned out to be 1.66; in the test on RAW-Dual [1] (setting [5]), 0.936.
For the molecule `N#Cc1cnc(Nc2cc(NCC3CNCCO3)c(C(F)(F)F)cn2)cn1` (configuration not stated) (library stock concentration (final ~1000-fold dilution): 10 mM), the “NF-kB SEAP reporter activity” value was 1.37 with RAW-Dual [2] (agonist: LPS (TLR4) 0.1 ug/mL), 1.25 in the test with RAW-Dual [2] (setting [6]), 1.34 with RAW-Dual [2] (setting [7]) and 1.5 with RAW-Dual [2] (setting [8]).
Consider `COc1ccc2cc(-c3[nH]c(-c4ccc(S(C)=O)cc4)nc3-c3ccncc3)ccc2c1` (configuration not stated), for which the “NF-kB SEAP reporter activity” value in the test with RAW-Dual [1] (setting [4]) was 1.81; in the test with RAW-Dual [1] (setting [5]) it was 2.57.
With `COc1ccc2cc(-c3[nH]c(-c4ccc(S(C)=O)cc4)nc3-c3ccncc3)ccc2c1` (configuration not stated) (library stock concentration (final ~1000-fold dilution): 10 mM), the “NF-kB SEAP reporter activity” value in the test with RAW-Dual [2] (agonist: LPS (TLR4) 0.1 ug/mL) worked out at 3.42; in the test on RAW-Dual [2] (setting [6]), 2.22; in the test on RAW-Dual [2] (setting [7]), 1.74; in the test on RAW-Dual [2] (setting [8]), 2.04.
For `CS(=O)c1ccc(-c2nc(-c3ccc(F)cc3)c(-c3ccncc3)[nH]2)cc1` (configuration not stated), the entries for the “NF-kB SEAP reporter activity” value in the test on RAW-Dual [1] (setting [4]) and with RAW-Dual [1] (setting [5]) were 1.52 and 1.61, respectively.
For `CS(=O)c1ccc(-c2nc(-c3ccc(F)cc3)c(-c3ccncc3)[nH]2)cc1` (configuration not stated) (library stock concentration (final ~1000-fold dilution): 10 mM), the “NF-kB SEAP reporter activity” value is 2.27 in the test with RAW-Dual [2] (agonist: LPS (TLR4) 0.1 ug/mL), 0.762 in the test with RAW-Dual [2] (setting [6]), 0.716 with RAW-Dual [2] (setting [7]) and 1.02 with RAW-Dual [2] (setting [8]).
As for `CCS(=O)(=O)N1CCN(c2ccc(Nc3ncc(C(N)=O)c(NC4CC4)n3)cc2)CC1.Cl` (library stock concentration (final ~1000-fold dilution): 10 mM), the “NF-kB SEAP reporter activity” value in the test with RAW-Dual [3] (agonist: LPS (TLR4) 0.1 ug/mL) came out at 0.273; with RAW-Dual [3] (setting [6]), 0.218; with RAW-Dual [3] (setting [7]) it was 0.0746; in the test on RAW-Dual [3] (setting [8]) it was 0.121.
As for `CCS(=O)(=O)N1CCN(c2ccc(Nc3ncc(C(N)=O)c(NC4CC4)n3)cc2)CC1.Cl`, the “NF-kB SEAP reporter activity” value with RAW-Dual [1] (setting [9]) stood at 0.23; in the test with RAW-Dual [1] (setting [10]), 0.398.
As for `CCOc1ccc(Cc2cc(C3OC(CO)C(O)C(O)C3O)ccc2Cl)cc1` (configuration not stated) (library stock concentration (final ~1000-fold dilution): 10 mM), the “NF-kB SEAP reporter activity” value was 1.04 with RAW-Dual [2] (agonist: LPS (TLR4) 0.1 ug/mL), 1.2 with RAW-Dual [2] (setting [6]), 1.01 in the test on RAW-Dual [2] (setting [7]) and 1.1 in the test on RAW-Dual [2] (setting [8]).
As for `CCOc1ccc(Cc2cc(C3OC(CO)C(O)C(O)C3O)ccc2Cl)cc1` (configuration not stated), the “NF-kB SEAP reporter activity” value in the test on RAW-Dual [1] (setting [4]) was found to be 1.04; in the test with RAW-Dual [1] (setting [5]), 1.03.
With `CCC1(O)CC2CN(CCc3c([nH]c4ccccc34)C(C(=O)OC)(c3cc4c(cc3OC)N(C=O)C3C(O)(C(=O)OC)C(OC(C)=O)C5(CC)C=CCN6CCC43C65)C2)C1.O=S(=O)(O)O` (configuration not stated) (library stock concentration (final ~1000-fold dilution): 10 mM), the “NF-kB SEAP reporter activity” value was 5.34 in the test with RAW-Dual [2] (agonist: LPS (TLR4) 0.1 ug/mL), 3.28 with RAW-Dual [2] (setting [6]), 1.99 with RAW-Dual [2] (setting [7]) and 2.22 with RAW-Dual [2] (setting [8]).
`CCC1(O)CC2CN(CCc3c([nH]c4ccccc34)C(C(=O)OC)(c3cc4c(cc3OC)N(C)C3C(O)(C(=O)OC)C(OC(C)=O)C5(CC)C=CCN6CCC43C65)C2)C1.O=S(=O)(O)O` (configuration not stated): the “NF-kB SEAP reporter activity” value was 2.51 in the test with RAW-Dual [1] (setting [9]) and 2.53 with RAW-Dual [1] (setting [10]).
